We go through 21 compounds from PubChem BioAssay.

For part of these data: Measured potencies and affinities stand elsewhere. Active and inactive are the calls of the source. Unless noted, how the calls were made is not given here.

The target in assay [1] is 6-phosphogluconate dehydrogenase, decarboxylating (Homo sapiens) (UniProt P52209). Put plainly: inhibition of human phosphogluconate dehydrogenase – biochemical, recombinant enzyme, NADPH absorbance, primary screen (AID 1159550;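 active means at least 20% inhibition of 6-phosphogluconate dehydrogenase activity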). The settings on record: recombinant 6PGD, NADPH absorbance 341 nm; at 10 µM; stronger effect = higher value.
Sequence of 6-phosphogluconate dehydrogenase, decarboxylating (Homo sapiens) (P52209 whole entry, looked up): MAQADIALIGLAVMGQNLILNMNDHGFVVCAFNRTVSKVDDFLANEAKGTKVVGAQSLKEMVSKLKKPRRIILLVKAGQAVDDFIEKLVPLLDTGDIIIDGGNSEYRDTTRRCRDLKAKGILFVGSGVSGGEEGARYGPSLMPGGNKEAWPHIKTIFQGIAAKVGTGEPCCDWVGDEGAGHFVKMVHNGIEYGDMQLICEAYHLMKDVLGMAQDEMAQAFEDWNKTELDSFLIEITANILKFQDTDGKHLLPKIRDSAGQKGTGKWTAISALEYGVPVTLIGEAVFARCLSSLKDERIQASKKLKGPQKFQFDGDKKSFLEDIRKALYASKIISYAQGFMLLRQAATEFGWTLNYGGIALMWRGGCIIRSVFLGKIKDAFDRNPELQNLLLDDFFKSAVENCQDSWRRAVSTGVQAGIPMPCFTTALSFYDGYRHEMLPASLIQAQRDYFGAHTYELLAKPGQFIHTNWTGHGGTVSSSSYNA
The nature of assay [2]: EMT-state selective cytotoxicity in co-culture – imaging, PC-3E GFP, TEM4-18 mCherry, primary screen (AID 1345086;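 active means compounds killing one labelled cell type while sparing the other, by normalised counts and ratio limits, not self-fluorescent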;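 on all read-outs here: cells exposed to compound for 72 h before imaging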;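 on red/green cell ratio (normalised): normalised mesenchymal count divided by normalised epithelial count so high means epithelial killing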). The settings on record: PC-3E GFP / TEM4-18 mCherry co-culture, imaging cell counts, at 1 µM; for red/green cell ratio (normalised): actives lie on both sides.
For assay [3], the system named is Aerobactin synthetase IucA (Klebsiella pneumoniae hvKP1). Briefly: IucA enzyme inhibition, primary screen, biochemical, Spectrum library (AID 1346200).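 Further: 100% = wells without compound and 0% = wells lacking enzyme.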 As to conditions: malachite green pyrophosphate, A620, at 8 µM, stronger effect = lower value.
For assay [4], the target named is Mitogen-activated protein kinase 7 (Homo sapiens) (UniProt Q13164). Put plainly: Gal4-ERK5 driven luciferase induction – cell-based, HTS, primary screen (AID 1508626;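 active means luciferase signal above three times the same-plate solvent-only control wells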;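 further: luciferase driven by Gal4-ERK5 fusion binding five Gal4 sites before minimal TATA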). As to conditions: HeLa Gal4-ERK5 transactivation, 18 h, at 5 µM, stronger effect = higher value.
Sequence of Mitogen-activated protein kinase 7 (Homo sapiens) (Q13164 whole entry, looked up, the tested form may be a part): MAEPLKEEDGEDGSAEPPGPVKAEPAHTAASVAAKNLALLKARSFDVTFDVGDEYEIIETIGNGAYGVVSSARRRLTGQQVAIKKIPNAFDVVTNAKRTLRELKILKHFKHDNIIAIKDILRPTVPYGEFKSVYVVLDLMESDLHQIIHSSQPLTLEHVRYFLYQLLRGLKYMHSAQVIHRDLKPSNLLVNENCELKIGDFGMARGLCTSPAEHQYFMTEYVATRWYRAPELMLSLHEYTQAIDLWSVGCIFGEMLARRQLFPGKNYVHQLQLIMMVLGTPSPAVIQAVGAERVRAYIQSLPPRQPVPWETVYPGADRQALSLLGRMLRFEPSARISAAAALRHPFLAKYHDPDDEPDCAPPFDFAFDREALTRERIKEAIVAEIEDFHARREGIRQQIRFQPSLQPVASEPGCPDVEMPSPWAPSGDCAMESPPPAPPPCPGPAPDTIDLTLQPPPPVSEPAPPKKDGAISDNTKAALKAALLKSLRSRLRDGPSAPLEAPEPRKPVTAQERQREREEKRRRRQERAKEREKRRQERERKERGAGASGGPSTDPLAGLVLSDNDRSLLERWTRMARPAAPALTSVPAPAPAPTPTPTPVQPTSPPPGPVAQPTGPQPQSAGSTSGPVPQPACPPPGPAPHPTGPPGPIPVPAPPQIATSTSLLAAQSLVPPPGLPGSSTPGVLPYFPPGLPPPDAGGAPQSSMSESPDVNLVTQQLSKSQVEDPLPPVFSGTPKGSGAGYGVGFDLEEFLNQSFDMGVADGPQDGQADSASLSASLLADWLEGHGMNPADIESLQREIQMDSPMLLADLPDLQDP
The nature of assay [5]: blockers of polyQ-driven CASP3 activation – cell-based (AID 1583). As to conditions: polyglutamine-induced caspase-3 activation, cell assay; stronger effect = higher value;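 tested at 10 µM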.
The nature of assay [6]: yeast 75Q aggregation reduction – 75Q-TubU reporter (AID 1593). The settings on record: Yeast 75Q polyglutamine aggregation reporter.
A short description of assay [7]: restoration of touch response, mutant HTT neurons – whole organism, C. elegans mechanosensory neurons, N-terminal huntingtin (AID 1599). The settings on record: C. elegans polyQ-huntingtin mechanosensory neurons, stronger effect = higher value.
Assay [8] can be described thus: blockers of cytochrome c efflux from mitochondria – biochemical, purified mitochondria (AID 1603).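 Further: mouse liver mitochondria challenged with calcium chloride; signal normalized to the plate average as 100%.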 The settings on record: stronger effect = lower value.
Assay [9] can be described thus: polyglutamine aggregate formation blockers (AID 1604). The settings on record: polyglutamine-induced protein aggregation inhibition assay; stronger effect = higher value; tested at 2.5 µM.
The nature of assay [10]: glutamate transport activators, MN-1 cells, MN-1 cell line (AID 1612).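 Further: tested at 1 µM final; 0% = mean of DMSO vehicle wells on each plate; positive means more glutamate uptake than control and negative means less.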 As to conditions: MN-1 motor neuron cells, stronger effect = higher value.
A short description of assay [11]: GFP-Q80 aggregate reduction, neuronal-like cells, cell-based, NGF-treated PC12, GFPQ80 (AID 1614).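 Further: lower means fewer inclusions and 0 means no inclusions at all.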 As to conditions: PC12 NGF-treated GFP-polyQ80 inclusion reduction.
Assay [12] is described as follows: 75Q-TubH aggregate inhibition, S. cerevisiae, yeast (AID 1616). As to conditions: S. cerevisiae 75Q-TubH polyglutamine aggregation suppression; stronger effect = higher value.
The nature of assay [13]: P. berghei load reduction in hepatocytes – cell-based, HepG2, luciferase luminescence, HepG2 viability, primary screen (AID 624349; in the data active means parasite load remaining mostly below about 12%, no sharp cut-off; inactive means mostly above about 10%;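 further: 100% = mean of DMSO negative control wells on the same plate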). As to conditions: P. berghei liver stage in HepG2, luciferase luminescence, concentration not given here; parasite load remaining: stronger effect = lower value; viability: measured here: HepG2 viability without parasites.
Setting [14] is: measured here: epithelial PC-3E GFP cell survival.
The mark [15] stands for this setting: measured here: mesenchymal TEM4-18 mCherry cell survival.
[16] abbreviates: counts scaled to control wells, 1 = unselective.

With `CC(C)(C#N)O[C@@H]1O[C@H](CO)[C@@H](O)[C@H](O)[C@H]1O`, the inhibition in assay [1] was 5.98% (inactive). The red/green cell ratio (normalised) in assay [2] was 0.8 (inactive). In addition, the normalised cell number in assay [2] (setting [14]) was 0.84; in assay [2] (setting [15]) it was 0.67. Besides, the activity remaining in assay [3] is 94.3% (inactive). Also, the luciferase signal in assay [4] was 92 AU (inactive).

For the compound `COc1cccc(C=O)c1OC`, the inhibition in [1] is 7.48% (inactive). Moreover, the red/green cell ratio (normalised) in assay [2] (setting [16]) is 1.04 (inactive). Further, the normalised cell number amounted to 0.98 in assay [2] (setting [14]) and 1.02 in [2] (setting [15]). Also, the activity remaining in [3] was 93.4% (inactive). In addition, the luciferase signal in assay [4] was 60 AU (inactive).

With `Cc1[nH]c2ccccc2c1CN(C)C`, in assay [1], the inhibition was -5.39% (inactive). The red/green cell ratio (normalised) in assay [2] is 0.92 (inactive). The normalised cell number in [2] (setting [14]) is 0.99; in [2] (setting [15]), 0.91. In addition, the activity remaining in assay [3] is 101% (inactive). In addition, the luciferase signal in [4] was 44 AU (inactive).

With `CC(=O)OC1CCC23C(=O)OC45CCC(C6=CC(=O)OC6)C4(C)CCC2C5CCC3(O)C1` (configuration not stated), in [1], the inhibition is -5.39% (inactive). The red/green cell ratio (normalised) in assay [2] was 0.32 (inactive). For the same compound, the normalised cell number in [2] (setting [14]) worked out at 0.2; in [2] (setting [15]), 0.07. Moreover, the activity remaining in assay [3] is 124% (inactive). The luciferase signal in [4] was 16 AU (inactive).

With `CC1(C)C(=O)[C@@H]2O[C@@H]2[C@@]2(C)C1C[C@@H](O)[C@]1(C)C2CC[C@@]2(C)[C@H](c3ccoc3)OC(=O)C3OC321` (some centres not stated), the inhibition in assay [1] is 4.53% (inactive). For the same compound, in assay [2], the red/green cell ratio (normalised) was 1.01 (inactive). Further, the normalised cell number in assay [2] (setting [14]) and in assay [2] (setting [15]) was 1.01 throughout. For the same compound, the activity remaining in assay [3] was 96.1% (inactive). For the same compound, the luciferase signal in assay [4] is 24 AU (inactive).

Take `CC(C)=CCCC1(C)C=Cc2c(O)c3c(c(CC=C(C)C)c2O1)OC12C(CC4CC1C(C)(C)OC2(C/C=C(/C)C(=O)O)C4O)C3=O` (configuration not stated): the inhibition in assay [1] was -6.13% (inactive). Besides, the red/green cell ratio (normalised) in assay [2] was 1.11 (inactive). The normalised cell number in [2] (setting [14]) came out at 0.96; in [2] (setting [15]), 1.07. Further, in [3], the activity remaining was 119% (inactive). The luciferase signal in [4] was 96 AU (inactive).

Turning to `COc1cc2c(cc1OC)[C@@H]1C(=O)c3ccc(OC)c(CC=C(C)C)c3O[C@@H]1CO2`, in [1], the inhibition is 18.8% (inactive). Further, the red/green cell ratio (normalised) in [2] is 0.91 (inactive). Further, the normalised cell number in assay [2] (setting [14]) is 0.87; in assay [2] (setting [15]), 0.8. Besides, the activity remaining in [3] is 109% (inactive). Besides, in assay [4], the luciferase signal is 68 AU (inactive).

For the compound `CC(=O)Oc1ccc(/C=C/c2cc(OC(C)=O)cc(OC(C)=O)c2)cc1`, the inhibition in [1] was -2.26% (inactive). Moreover, the red/green cell ratio (normalised) in assay [2] was 1.01 (inactive). Besides, the normalised cell number in [2] (setting [14]) turned out to be 0.98; in assay [2] (setting [15]) it was 1. Also, in assay [3], the activity remaining is 103% (inactive). The luciferase signal in assay [4] is 20 AU (inactive).

Regarding `COc1cc2ccc(=O)oc2c2ccoc12`, the inhibition in [1] is 13.8% (inactive). In addition, the red/green cell ratio (normalised) in assay [2] is 1.01 (inactive). Besides, the figures for the normalised cell number in [2] (setting [14]) and in assay [2] (setting [15]) were 0.96 and 0.97, respectively. Besides, in [3], the activity remaining is 119% (inactive). Further, the luciferase signal in [4] is 64 AU (inactive).

Take `O=C1c2ccccc2-c2cccc3cccc1c23`: the inhibition in assay [1] is -2.36% (inactive). The red/green cell ratio (normalised) in assay [2] (setting [16]) was 0.82 (inactive). In addition, the values for the normalised cell number in assay [2] (setting [14]) and in assay [2] (setting [15]) were 1.23 and 1.01, respectively. For the same compound, the activity remaining in [3] is 106% (inactive). Also, in assay [4], the luciferase signal is 64 AU (inactive).

As for `COc1cc2c(cc1O)CCNC2C` (configuration not stated), in assay [1], the inhibition was -21.7% (inactive). In assay [2], the red/green cell ratio (normalised) is 0.92 (inactive). Also, the normalised cell number in assay [2] (setting [14]) is 1; in assay [2] (setting [15]), 0.92. The activity remaining in assay [3] was 107% (inactive). Besides, the luciferase signal in assay [4] is 120 AU (inactive).

Turning to `CC(=O)Oc1c2c(c(CC=C(C)C)c3c1C(=O)C1=C[C@@H]4CC5C(C)(C)OC(C/C=C(\C)C(=O)O)(C4=O)[C@@]15O3)OC(C)(CCC=C(C)C)C=C2` (some centres not stated), in assay [1], the inhibition was 23.4% (active). Further, the red/green cell ratio (normalised) in assay [2] (setting [16]) is 0.83 (inactive). The normalised cell number in assay [2] (setting [14]) came to 1.18; in assay [2] (setting [15]), 0.98. Besides, the activity remaining in assay [3] was 120% (inactive). In [4], the luciferase signal is 140 AU (inactive).

With `CC(C)=CCCC1(C)C=Cc2c(O)c3c(c(CC=C(C)C)c2O1)OC12C(=CC4CC1C(C)(C)OC2(C/C=C(/C)C(=O)O)C4O)C3=O` (configuration not stated), the inhibition in assay [1] was 3.01% (inactive). The red/green cell ratio (normalised) in assay [2] was 0.97 (inactive). Also, the normalised cell number in [2] (setting [14]) is 0.89; in assay [2] (setting [15]), 0.87. The activity remaining in assay [3] is 106% (inactive). In addition, the luciferase signal in [4] was 88 AU (inactive).

As to `CC(=O)CC1CCCCN1` (configuration not stated), the inhibition in assay [1] was 16.3% (inactive). Moreover, in [2] (setting [16]), the red/green cell ratio (normalised) is 1.09 (inactive). In addition, the normalised cell number came out at 0.99 in assay [2] (setting [14]) and 1.09 in assay [2] (setting [15]). The activity remaining in [3] was 107% (inactive). The luciferase signal in [4] is 48 AU (inactive).

`NCC(=O)c1ccccc1`: in assay [1], the inhibition was -6.79% (inactive). Also, the red/green cell ratio (normalised) in [2] is 0.98 (inactive). The normalised cell number was found to be 1.03 in assay [2] (setting [14]) and 1.02 in assay [2] (setting [15]). In addition, the activity remaining in assay [3] was 114% (inactive). Moreover, in assay [4], the luciferase signal was 56 AU (inactive).

With `CC(=O)C1CCC2C3CCC4C[C@H](O)CCC4(C)C3C[C@H](O)C12C` (some centres not stated), in [1], the inhibition is -3.34% (inactive). In assay [2], the red/green cell ratio (normalised) is 1.12 (inactive). For the same compound, the normalised cell number in [2] (setting [14]) came out at 0.99; in [2] (setting [15]), 1.11. In assay [3], the activity remaining is 112% (inactive). Besides, the luciferase signal in assay [4] was 32 AU (inactive).

As for `CC(C)CCCC1(C)C=Cc2c(O)c3c(c(CCC(C)C)c2O1)OC12C(CC4CC1C(C)(C)OC2(CCC(C)C(=O)O)C4O)C3=O` (configuration not stated), in assay [1], the inhibition was 0.442% (inactive). Also, the red/green cell ratio (normalised) in assay [2] was 0.9 (inactive). The normalised cell number is 0.98 in [2] (setting [14]) and 0.88 in [2] (setting [15]). Further, in assay [3], the activity remaining is 98% (inactive). For the same compound, in assay [4], the luciferase signal is 76 AU (inactive).

Turning to `CC1=CCCC2C1(C)CCC(C)C2(C)CC/C(C)=C/C[n+]1cn(C)c2c(N)ncnc21` (configuration not stated), the inhibition in assay [1] is 12% (inactive). For the same compound, in assay [2], the red/green cell ratio (normalised) is 0.92 (inactive). The normalised cell number in assay [2] (setting [14]) was 0.97; in assay [2] (setting [15]) it was 0.89. The activity remaining in assay [3] was 115% (inactive). The luciferase signal in [4] was 64 AU (inactive).

For the compound `O=C1NC(=O)C(=O)C(=O)N1`, in assay [1], the inhibition is -13.9% (inactive). Also, the red/green cell ratio (normalised) in assay [2] was 0.89 (inactive). The values for the normalised cell number in [2] (setting [14]) and in [2] (setting [15]) were 1.09 and 0.98, respectively. Moreover, the activity remaining in [3] was 123% (inactive). For the same compound, the luciferase signal in assay [4] was 44 AU (inactive).

As to `CC(C)(O)[C@@H]1[C@H]2OC(=O)[C@@H]1[C@]1(O)C[C@H]3O[C@]34C(=O)O[C@H]2[C@]14C`, the inhibition in assay [5] was -16.4%; in assay [1], 6.64% (inactive). Besides, in [6], the score amounted to 1.49. The compound also came in with a rescue above control in assay [7] of 8.41. The cytochrome c release ratio in [8] is 0.87. Besides, in [9], the inhibition of aggregation was found to be 51%. The compound further gave a glutamate uptake change in [10] of 14.8%. In [11], the inclusion score came to 2. Besides, the aggregation suppression score in assay [12] was 1.53. The parasite load remaining in assay [13] is 79% (inactive). This compound also came in with a viability in [13] of 91.4%. The red/green cell ratio (normalised) in assay [2] was 0.89 (inactive). Further, the normalised cell number in assay [2] (setting [14]) turned out to be 1.1; in assay [2] (setting [15]), 0.99. Besides, in assay [3], the activity remaining is 107% (inactive). For the same compound, the luciferase signal in [4] is 84 AU (inactive).

As for `CC1C[C@H]2CC(=O)[C@H]3CCCN4CCC[C@H]2[C@]34C1` (some centres not stated), the inhibition in [1] was -1.6% (inactive). Moreover, in [3], the activity remaining is 91.3% (inactive).
